Source: PubChem BioAssay AID504357 (The Scripps Research Institute Molecular Screening Center, 2011)
Screen size: about 340,000 compounds; about 700 (0.21%) were called active. No stated cut-off is given here; in the data, active means inhibition above about 22% (passing the limit was not always enough); inactive means the rest. This excerpt belongs to a sample that is enriched for actives.

Target: Mu-type opioid receptor (Homo sapiens) + Delta-type opioid receptor (Homo sapiens) (UniProt P35372+P41143)
Sequence (P35372 whole entry, looked up): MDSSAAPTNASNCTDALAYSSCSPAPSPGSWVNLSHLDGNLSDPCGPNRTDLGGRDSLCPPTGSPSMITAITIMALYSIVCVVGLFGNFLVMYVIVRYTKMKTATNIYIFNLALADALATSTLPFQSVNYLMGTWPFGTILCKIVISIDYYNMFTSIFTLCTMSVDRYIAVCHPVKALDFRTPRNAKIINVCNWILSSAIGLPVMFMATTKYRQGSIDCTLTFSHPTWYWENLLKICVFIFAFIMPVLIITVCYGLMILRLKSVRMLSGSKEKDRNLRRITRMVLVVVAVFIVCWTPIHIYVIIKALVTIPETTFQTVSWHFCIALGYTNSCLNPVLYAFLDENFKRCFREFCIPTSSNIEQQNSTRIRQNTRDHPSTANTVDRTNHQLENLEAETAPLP
Sequence (P41143 whole entry, looked up): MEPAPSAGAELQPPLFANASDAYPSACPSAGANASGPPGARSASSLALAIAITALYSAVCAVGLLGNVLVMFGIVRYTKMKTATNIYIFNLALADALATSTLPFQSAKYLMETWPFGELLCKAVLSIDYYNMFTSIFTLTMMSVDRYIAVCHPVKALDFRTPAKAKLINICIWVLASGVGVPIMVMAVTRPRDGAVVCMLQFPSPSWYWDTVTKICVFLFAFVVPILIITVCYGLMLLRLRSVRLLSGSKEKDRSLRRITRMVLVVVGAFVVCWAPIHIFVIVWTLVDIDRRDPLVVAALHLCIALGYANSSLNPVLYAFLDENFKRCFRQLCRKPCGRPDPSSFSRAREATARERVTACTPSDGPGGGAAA
Experiment: OPRM1-OPRD1 heterodimer inverse agonism – cell-based, luminescence, primary screen (AID 504357);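 further: 0% = cells with DMSO and 100% = wells without cells with DMSO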
Details: cell-based MOR-DOR heterodimer luminescence, at 9.3 µM, stronger effect = higher value

SMILES	inhibition
CC/C(=N\NC(=O)c1ccccc1O)c1c(O)n(Cc2ccccc2)c(=O)[nH]c1=O	9.92% (inactive)
CCC(=O)CC(c1ccc([N+](=O)[O-])cc1)c1c(O)c2ccccc2oc1=O (stereo not given)	14.4% (inactive)
COc1cc(Cn2c(N)c(C(=O)NCc3ccco3)c3nc4ccccc4nc32)cc(OC)c1OC	1.03% (inactive)
CCc1nnc(NS(=O)(=O)c2ccc(N=Cc3c(O)n(-c4ccccc4)c(=O)[nH]c3=O)cc2)s1	14.4% (inactive)
CCOC(=O)c1c(N)n(Cc2ccccc2)c2nc3ccccc3nc12	37% (active)
COC(=O)C1=C(c2ccc(F)cc2OCc2ccccc2)C[C@@H]2CC[C@H]1N2C(=O)NCc1ccc2[nH]ccc2c1	-2.75% (inactive)
CN(C)CC1CCCCC1=O (stereo not given)	10.9% (inactive)
CC(=NCc1ccc2c(c1)OCO2)c1c(O)[nH]c(=O)[nH]c1=O	-10.5% (inactive)
CCC(=O)OC(Cc1ccccc1)(c1ccccc1)C(C)CN(C)C (stereo not given)	8.03% (inactive)
CCOC(=O)c1c(N)n(CCN2CCOCC2)c2nc3ccccc3nc12	30.9% (active)
CC(C)(C)c1ccc(OC(=O)N2CCCCC2)cc1	-27.7% (inactive)
CNCC(O)c1cc(F)c(OCc2ccccc2)c(OCc2ccccc2)c1F (stereo not given)	-9.33% (inactive)
Cc1nn(-c2ccccc2)c(C)c1NC(=O)COC(=O)Cc1ccccc1	21% (inactive)
CC1=CC(=Cc2sc3ccccc3[n+]2C)C=C(C)O1	17.5% (active)
Clc1ccc2nc3c(c(-c4ccccc4)c2c1)CNCC3	8.41% (inactive)
CN(C)S(=O)(=O)c1cc(C(=O)N2CCC(C(=O)O)(c3ccccc3)CC2)ccc1Cl	19.2% (inactive)
O=C(NC(c1ccc(Cl)cc1)P(=O)(Oc1ccccc1)Oc1ccccc1)OCc1ccccc1 (stereo not given)	-3.43% (inactive)
CC(=O)OC1C2(CC3N4C(=O)C5(CO)SSC4(CC31O)C(=O)N5C)OC(C)C(C)(C)C2=O (stereo not given)	102% (active)
O=C(OCCN1CCOCC1)C1(c2ccccc2)CCCC1	1.05% (inactive)
CC(C)Nc1nc(Cl)nc(NC(C)C)n1	6.88% (inactive)
